Laboratory results published in PubChem BioAssay (NCI).
Compounds without any hit were thinned out: in the full panel of roughly 83,000, 20% have a hit.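 Single-dose data. Exposure time 48 hours. Values below 10 considered active.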 Active and inactive are the calls of the source.

Assays:
Assay in all cases: NCI-60 one-dose screen, 48 h (100 = growth as untreated, 0 = no growth, -100 = all killed)
NCI-H23 lung = conditions: 10 µM unless noted
NCI-H226 lung = conditions: 10 µM unless noted
NCI-H322M lung = conditions: 10 µM unless noted
HOP-62 NSCLC = conditions: 10 µM unless noted
NCI-H460 lung = conditions: 10 µM unless noted
HOP-92 NSCLC = conditions: 10 µM
NCI-H522 lung = conditions: 10 µM unless noted
A549/ATCC NSCLC = conditions: 10 µM unless noted
786-0 renal = conditions: 10 µM unless noted
COLO 205 colon = conditions: 10 µM unless noted

Measured: growth

CCOC(=O)C(=O)/C(=C\c1ccc(Cl)cc1)C(=O)N1C(=S)NC(=O)C1CC(C)C (stereo not given)
inactive: NCI-H23 lung 96.5% | NCI-H226 lung 92% | NCI-H322M lung 95.3% | HOP-62 NSCLC 95.6% | NCI-H460 lung 102% | HOP-92 NSCLC 86.8% | NCI-H522 lung 91.7% | A549/ATCC NSCLC 104% | 786-0 renal 103% | COLO 205 colon 109%

CCOc1ccccc1NC1=C(Cl)C(=O)c2nc(C)ccc2C1=O
inactive: NCI-H226 lung 17.6% | NCI-H322M lung 28.8% | HOP-62 NSCLC 84.3% | NCI-H460 lung 12.1% | A549/ATCC NSCLC 59.1% | COLO 205 colon 99.2%
active: NCI-H23 lung -67.8% | HOP-92 NSCLC -89.2% | NCI-H522 lung -43.5% | 786-0 renal -88.2%

Cc1ccc2c(c1)Oc1nc(N)c(C#N)c(N)c1C2Sc1ccc(F)cc1 (stereo not given)
active: NCI-H23 lung -88.2% | NCI-H226 lung -50.6% | NCI-H322M lung -98.7% | HOP-62 NSCLC -86.3% | NCI-H460 lung -50.4% | HOP-92 NSCLC -93.6% | NCI-H522 lung -58.1% | A549/ATCC NSCLC -82.2% | 786-0 renal -97.3% | COLO 205 colon -49.7%

COc1ccc(Cn2cc3c(c2-c2cc(OC)c(OC)c(OC)c2)CCc2c(CN4CCOCC4)noc2-3)cc1
inactive: NCI-H226 lung 57.9% | NCI-H322M lung 52.7% | HOP-62 NSCLC 45% | HOP-92 NSCLC 100% | NCI-H522 lung 12.3% | A549/ATCC NSCLC 32.9% | 786-0 renal 55.4% | COLO 205 colon 14.9%
active: NCI-H23 lung 9.12% | NCI-H460 lung 8.85%

COC(=O)C[Se]C(=O)Cc1c(C)n(C(=O)c2ccc(Cl)cc2)c2ccc(OC)cc12
inactive: NCI-H23 lung 11.5% | NCI-H226 lung 52.8% | NCI-H322M lung 44.7% | HOP-62 NSCLC 25.4% | NCI-H460 lung 16.3% | HOP-92 NSCLC 53.2% | NCI-H522 lung 44.8% | A549/ATCC NSCLC 18.7% | 786-0 renal 83.3% | COLO 205 colon 49.5%

COc1cc(/C=C2\C(=O)Nc3cc(Cl)ccc32)ccc1OCc1ccc(F)cc1
inactive: NCI-H23 lung 101% | NCI-H226 lung 91.2% | NCI-H322M lung 98.2% | HOP-62 NSCLC 95.9% | NCI-H460 lung 99% | HOP-92 NSCLC 89.2% | NCI-H522 lung 92.9% | A549/ATCC NSCLC 110% | 786-0 renal 108% | COLO 205 colon 110%

C=C(C=O)[C@@H]1CC[C@]2(COC(C)=O)CC[C@]3(C)C(CC[C@@H]4[C@@]5(C)CC[C@H](OC(C)=O)C(C)(C)[C@@H]5CC[C@]43C)[C@@H]12 (stereo not given in full)
inactive: NCI-H322M lung 40.5% | HOP-62 NSCLC 80.6% | A549/ATCC NSCLC 36.5%
active: NCI-H23 lung -22.4% | NCI-H226 lung -55.5% | NCI-H460 lung -23.2% | HOP-92 NSCLC -78.8% | NCI-H522 lung -35.5% | 786-0 renal 2.99% | COLO 205 colon -8.44%

Cc1cc(C)n(C(=O)c2sc(=S)n(-c3ccccc3)c2N=Nc2c(N)n[nH]c2N)n1
inactive: NCI-H23 lung 104% | NCI-H226 lung 102% | NCI-H322M lung 101% | HOP-62 NSCLC 103% | NCI-H460 lung 108% | HOP-92 NSCLC 114% | NCI-H522 lung 93.2% | A549/ATCC NSCLC 102% | 786-0 renal 111% | COLO 205 colon 109%

CCCCCc1ccc(S(=O)(=O)Nc2cc(-c3csc(NC(=O)CN4CCN(C)CC4)n3)ccc2N2CCN(C)CC2)cc1
inactive: NCI-H23 lung 45.1% | NCI-H226 lung 71.8% | HOP-62 NSCLC 42.5% | HOP-92 NSCLC 49.9% | A549/ATCC NSCLC 15.7%
active: NCI-H322M lung 6.19% | NCI-H460 lung -56% | NCI-H522 lung -39.5% | 786-0 renal -50.9% | COLO 205 colon -51.2%

N#Cc1cccc(NC(=O)c2cc(-c3ccc(F)cc3F)ccc2O)c1
active: NCI-H23 lung 2.72% | NCI-H460 lung 5.69% | HOP-92 NSCLC -24.7% | NCI-H522 lung 1.9%
inactive: NCI-H226 lung 12% | NCI-H322M lung 10.8% | HOP-62 NSCLC 20.9% | A549/ATCC NSCLC 11.3% | 786-0 renal 13.2% | COLO 205 colon 95.2%

NS(=O)(=O)c1ccc(Nc2nc(N/N=C/CCc3ccccc3)nc(Nc3ccccc3)n2)cc1
inactive: NCI-H23 lung 104% | NCI-H226 lung 104% | NCI-H322M lung 108% | HOP-62 NSCLC 108% | NCI-H460 lung 104% | HOP-92 NSCLC 97.4% | NCI-H522 lung 87.1% | A549/ATCC NSCLC 106% | 786-0 renal 93.6% | COLO 205 colon 105%

Oc1cccc2ccc(-c3nnc(SCc4ccc(O)c5ncccc45)n3-c3ccccc3)nc12
active: NCI-H460 lung 2.48% | HOP-92 NSCLC -0.323%
inactive: NCI-H23 lung 20.5% | NCI-H226 lung 39.5% | NCI-H322M lung 20.9% | HOP-62 NSCLC 16.5% | NCI-H522 lung 13.5% | A549/ATCC NSCLC 15.4% | 786-0 renal 25.9% | COLO 205 colon 53.9%

COc1ccc(Oc2ccc(/C=N/NC(=O)CSc3nc4ccccc4c(=O)n3-c3ccc(Cl)cc3)cc2)cc1
inactive: NCI-H23 lung 41.6% | NCI-H226 lung 79.7% | NCI-H322M lung 84.7% | HOP-62 NSCLC 73.3% | NCI-H460 lung 11.2% | HOP-92 NSCLC 77.3% | NCI-H522 lung 51.3% | A549/ATCC NSCLC 47% | 786-0 renal 25.2% | COLO 205 colon 72.8%

Cn1cc(CNc2nc3ccc(OC/C(=C/F)CN)cc3o2)ccc1=O
inactive: NCI-H23 lung 107% | NCI-H226 lung 101% | NCI-H322M lung 99.3% | HOP-62 NSCLC 109% | NCI-H460 lung 108% | HOP-92 NSCLC 108% | NCI-H522 lung 99.2% | A549/ATCC NSCLC 108% | 786-0 renal 92.4% | COLO 205 colon 110%

C#CCNC1CCC(c2csc(C#C)n2)=C1C (stereo not given)
inactive: NCI-H226 lung 75.4% | NCI-H322M lung 90.8% | HOP-62 NSCLC 28.2% | NCI-H460 lung 98.9% | NCI-H522 lung 49.7% | A549/ATCC NSCLC 96.2% | 786-0 renal 17.1% | COLO 205 colon 105%
active: NCI-H23 lung -39.4% | HOP-92 NSCLC -50.6%

COC(=O)C(Cc1ccccc1)Nc1nc(NC(Cc2ccccc2)C(=O)OC)nc(N2CCOCC2)n1 (stereo not given)
inactive: NCI-H23 lung 107% | NCI-H226 lung 102% | NCI-H322M lung 97.4% | HOP-62 NSCLC 97.3% | NCI-H460 lung 107% | HOP-92 NSCLC 119% | NCI-H522 lung 91% | A549/ATCC NSCLC 108% | 786-0 renal 100% | COLO 205 colon 105%

COc1cc2c(cc1OC)C(Sc1ccc(C)cc1)c1c(nc(N)c(C#N)c1N)O2 (stereo not given)
active: NCI-H23 lung -74.1% | NCI-H226 lung -1.22% | NCI-H322M lung -93.9% | HOP-62 NSCLC -1.58% | NCI-H460 lung -54.9% | HOP-92 NSCLC -31.8% | NCI-H522 lung -29% | A549/ATCC NSCLC -38% | 786-0 renal -78.9% | COLO 205 colon -28.5%

CC(C)C[C@@H]1N[C@@]2(C(=O)Nc3ccccc32)[C@@H](c2ccc(F)cc2)[C@@H]1C(=O)c1ccc(O)cc1
inactive: NCI-H23 lung 91.6% | NCI-H226 lung 92.7% | NCI-H322M lung 99.1% | HOP-62 NSCLC 88.9% | NCI-H460 lung 101% | HOP-92 NSCLC 74.3% | NCI-H522 lung 79.6% | A549/ATCC NSCLC 85.1% | 786-0 renal 93.2% | COLO 205 colon 110%

N#Cc1c(NC(=O)c2cccc(C(F)(F)F)c2F)sc2c1CCC(=O)C2
active: NCI-H226 lung -23.9% | NCI-H460 lung 9.08% | HOP-92 NSCLC -66.1% | NCI-H522 lung 3.71% | COLO 205 colon -8.77%
inactive: NCI-H23 lung 11% | NCI-H322M lung 35.1% | HOP-62 NSCLC 19.4% | A549/ATCC NSCLC 12.3% | 786-0 renal 14.8%

O=S(=O)(Oc1ccc(-c2nnc(Nc3ccccc3)s2)cc1)C(F)(F)C(F)(F)C(F)(F)C(F)(F)C(F)(F)C(F)(F)F
inactive: NCI-H23 lung 100% | NCI-H226 lung 99.6% | NCI-H322M lung 113% | HOP-62 NSCLC 103% | NCI-H460 lung 103% | HOP-92 NSCLC 101% | NCI-H522 lung 95.9% | A549/ATCC NSCLC 101% | 786-0 renal 108% | COLO 205 colon 104%

COc1ccc(/C=N/NC(=O)c2cn(C3CC3)c3c(OC)c(N4CC5CCCNC5C4)c(F)cc3c2=O)cc1 (stereo not given)
inactive: NCI-H23 lung 85.7% | NCI-H226 lung 99% | NCI-H322M lung 89.7% | HOP-62 NSCLC 101% | NCI-H460 lung 92% | HOP-92 NSCLC 74.5% | NCI-H522 lung 102% | A549/ATCC NSCLC 98.5% | 786-0 renal 84.2% | COLO 205 colon 95.1%

Cc1ccc(NC(=O)c2ccc(CN3CCOCC3)c(C(F)(F)F)c2)cc1Oc1ccc(-c2[nH]nc3ncnc(N)c23)cc1
inactive: NCI-H23 lung 84.6% | NCI-H226 lung 66% | NCI-H322M lung 72% | HOP-62 NSCLC 86.9% | NCI-H460 lung 66.3% | HOP-92 NSCLC 50.8% | NCI-H522 lung 62.5% | A549/ATCC NSCLC 65.1% | 786-0 renal 69.2% | COLO 205 colon 18.8%

Nc1ncc(-c2ccc3ncnc(Nc4cccc(Cl)c4F)c3c2)cn1
inactive: NCI-H23 lung 72.8% | NCI-H226 lung 66.6% | NCI-H322M lung 11% | HOP-62 NSCLC 47.5% | NCI-H460 lung 62.2% | HOP-92 NSCLC 31.3% | NCI-H522 lung 32.2% | A549/ATCC NSCLC 51.9% | 786-0 renal 43.5% | COLO 205 colon 86.4%

CC1(C)CC[C@]23CC[C@]4(C)[C@H](CC[C@@H]5[C@@]6(C)CCCN(CO)C(C)(C)[C@@H]6CC[C@]54C)[C@H]2[C@H]1OC3
inactive: NCI-H23 lung 86.4% | NCI-H226 lung 94.8% | NCI-H322M lung 71.9% | HOP-62 NSCLC 98.9% | HOP-92 NSCLC 77.5% | NCI-H522 lung 94.9% | A549/ATCC NSCLC 76.8% | 786-0 renal 83.8%
active: NCI-H460 lung 1.75% | COLO 205 colon 0.57%
